Assay outcomes from PubChem.
NR2F2 inh: blocks human COUP-TFII nuclear receptor. 0.7% of 370,000 active. HEK293T NGFI-A luciferase reporter, luminescence. inhibition, % at 8.6 µM. P24468;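 active = inhibition above a per-plate cutoff, mean inhibition of test wells between control levels plus 3 SD, cut at about 38% in these data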;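 note: cells cotransfected with COUP-TFII expression vector driving the NGFI-A reporter; 0% = median of COUP-TF2 test wells and 100% = reporter-only cells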
GalR3 antagonist: antagonists of human GalR3 | inhibition, % at 3 µM | O60755 | HEK293 GalR3-CNG cAMP membrane potential fluorescence; galR3 body fused to GalR1 C-terminus | 0.44% of 360,000 active;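 active = inhibition above the screen-wide average plus 3 SD, cut at about 13% in these data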;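 note: forskolin and galanin both at EC90 stimulate the cells; cAMP rise reported by CNG channel membrane potential dye signal; 0% = forskolin plus galanin with DMSO and 100% = forskolin alone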
NCOA3 inh: inhibitors of human steroid receptor coactivator 3 (SRC3) | Q9Y6Q9 | HEK293 GAL4-SRC3 luciferase reporter, luminescence | inhibition, % at 3.6 µM | 0.17% of 360,000 active | AID 588352;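 active = inhibition above a per-campaign cutoff, the mean of all compounds plus 3 SD, cut at about 60% in these data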;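 note: 0% = DMSO-treated cells and 100% = gossypol-treated cells at 36 µM; higher means less SRC3-driven luciferase light from the GAL4 reporter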
LRH-1 inv ag: NR5A2 inverse agonism in reporter assay. O00482. HEK293T StAR-luciferase reporter, LRH-1 transfected, 24 h. inhibition, % at 3.6 µM. 0.13% of 360,000 active. AID 602396;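 active = inhibition above the mean inhibition of all tested compounds plus 3 SD, cut at about 73% in these data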;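 note: 0% = DMSO wells and 100% = reporter-only cells lacking LRH-1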
SRC1 inh: inhibits human SRC1 coactivator. AID 588354. Q15788. HEK293 GAL4-SRC1 luciferase reporter, luminescence. 0.12% of 360,000 active. inhibition, % at 3.6 µM;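 active = inhibition above the campaign mean plus 3 SD, with each screening campaign given its own cutoff, cut at about 60% in these data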;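 note: 0% = DMSO treated cells and 100% = gossypol at 36 µM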
NCOA2 inhibitor: human SRC2 (NCOA2) inhibition; Q15596; HEK293 GAL4-SRC2 luciferase reporter, luminescence; inhibition, % at 9 µM; 0.17% of 370,000 active;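 active = inhibition above the mean inhibition of all tested compounds plus 3 SD, set per campaign, cut at about 52% in these data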;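 note: 0% = DMSO treated cells and 100% = cells given Gossypol at 36 µM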
Target sequence (Q15596 whole entry, looked up, the tested form may be a part): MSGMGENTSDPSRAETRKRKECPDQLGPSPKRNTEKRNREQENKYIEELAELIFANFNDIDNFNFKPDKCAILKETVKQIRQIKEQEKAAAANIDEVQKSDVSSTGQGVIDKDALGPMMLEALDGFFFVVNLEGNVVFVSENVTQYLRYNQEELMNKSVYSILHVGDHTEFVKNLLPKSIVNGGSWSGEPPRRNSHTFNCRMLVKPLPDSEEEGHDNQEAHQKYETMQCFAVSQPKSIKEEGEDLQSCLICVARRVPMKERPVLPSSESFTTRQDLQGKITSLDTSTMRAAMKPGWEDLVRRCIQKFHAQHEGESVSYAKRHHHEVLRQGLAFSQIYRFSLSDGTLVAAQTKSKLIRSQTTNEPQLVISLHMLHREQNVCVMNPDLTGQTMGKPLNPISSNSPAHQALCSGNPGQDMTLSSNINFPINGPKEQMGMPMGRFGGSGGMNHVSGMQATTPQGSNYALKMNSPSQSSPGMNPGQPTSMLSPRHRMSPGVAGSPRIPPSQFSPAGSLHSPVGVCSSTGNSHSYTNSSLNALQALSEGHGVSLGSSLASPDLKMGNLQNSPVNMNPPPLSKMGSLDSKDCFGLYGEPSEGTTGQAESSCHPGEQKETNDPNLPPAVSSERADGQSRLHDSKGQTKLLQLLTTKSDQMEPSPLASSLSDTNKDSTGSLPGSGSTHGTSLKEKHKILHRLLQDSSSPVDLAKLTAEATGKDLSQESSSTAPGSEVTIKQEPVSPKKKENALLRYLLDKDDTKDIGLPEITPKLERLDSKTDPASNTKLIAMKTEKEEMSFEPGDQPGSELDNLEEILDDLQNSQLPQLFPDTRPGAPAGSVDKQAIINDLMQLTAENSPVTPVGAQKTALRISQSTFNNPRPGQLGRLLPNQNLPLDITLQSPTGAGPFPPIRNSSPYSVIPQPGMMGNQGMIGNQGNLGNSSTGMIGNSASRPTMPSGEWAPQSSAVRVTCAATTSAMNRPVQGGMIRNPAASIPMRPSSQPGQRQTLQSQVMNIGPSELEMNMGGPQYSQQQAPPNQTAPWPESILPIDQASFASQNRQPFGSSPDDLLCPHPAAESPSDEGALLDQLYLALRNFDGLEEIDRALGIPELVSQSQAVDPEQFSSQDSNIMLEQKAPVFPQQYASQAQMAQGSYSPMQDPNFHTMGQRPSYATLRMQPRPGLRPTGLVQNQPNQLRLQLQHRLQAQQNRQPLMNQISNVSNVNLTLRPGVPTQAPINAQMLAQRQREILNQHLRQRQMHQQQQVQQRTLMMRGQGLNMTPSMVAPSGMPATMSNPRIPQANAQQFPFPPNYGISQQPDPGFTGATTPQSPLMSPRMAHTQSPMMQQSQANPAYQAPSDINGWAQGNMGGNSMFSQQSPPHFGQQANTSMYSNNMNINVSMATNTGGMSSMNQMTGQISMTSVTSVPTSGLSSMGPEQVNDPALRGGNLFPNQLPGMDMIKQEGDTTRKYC
VP16 Luc counter: inhibits VP16 reporter, flagging COUP-TFII antagonist hits | HEK293 Gal4-VP16 luciferase reporter, luminescence | 25% of 2,500 active | shares compounds with NR2F2 inh | inhibition, % at 8.5 µM; in the data active = inhibition above about 13%
NR2F2 inh conf: confirmation of human COUP-TFII (NR2F2) inhibitors | shares compounds with NR2F2 inh | HEK293 NGFI-A luciferase reporter, luminescence | inhibition, % at 8.5 µM | 45% of 2,500 active | AID 687008;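 active = mean inhibition over three repeats above a set limit taken from the earlier primary screen, cut at about 38% in these data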;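 note: 100% = cells given the luciferase reporter alone without the COUP-TF2 vector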
Numbers without * were called inactive; ! = repeats disagree. In the library only some 1.1% were active in any assay of this set; here they are far more common.

For COc1ccc(-c2cn3c(C)c(C(=O)Nc4cccc(NC(C)=O)c4)sc3n2)cc1 the results were NR2F2 inh 59.1*, GalR3 antagonist -1.1, NCOA3 inh -32.3, LRH-1 inv ag -2.4, SRC1 inh 13.6, NCOA2 inhibitor 4.4, VP16 Luc counter -29.0 and NR2F2 inh conf -4.8.
`Cc1sc(NC(=O)CCCC(=O)O)c(C(N)=O)c1-c1ccccc1` gave NR2F2 inh 59.9*, GalR3 antagonist -3.2, NCOA3 inh 4.7, LRH-1 inv ag -19.3, SRC1 inh -3.6, NCOA2 inhibitor 74.9*, VP16 Luc counter 46.7* and NR2F2 inh conf 30.0.
CCCOc1ccc(/C=N/NC(=S)Nc2ccccc2[N+](=O)[O-])c(O)c1 was read as NR2F2 inh 72.8*, GalR3 antagonist -4.1, NCOA2 inhibitor 52.5*, VP16 Luc counter 73.0* and NR2F2 inh conf 82.6*.
Screening CC(C)CN(C(=O)CN1CCN(c2cccc(Cl)c2)CC1)c1c(N)n(CC(C)C)c(=O)[nH]c1=O returned NR2F2 inh -13.1, GalR3 antagonist -5.7, NCOA3 inh 9.8, LRH-1 inv ag 10.3, SRC1 inh -16.7 and NCOA2 inhibitor -6.0.
`O=C(Nc1nccs1)c1ccc(S(=O)(=O)NCC2CCCCC2)cc1` gave NR2F2 inh 59.9*, GalR3 antagonist -6.6, NCOA3 inh 28.4, LRH-1 inv ag 41.7, SRC1 inh 6.3, NCOA2 inhibitor 6.5, VP16 Luc counter 8.4 and NR2F2 inh conf 41.4*.
Screening Nc1ccn([C@@H]2O[C@H](CO)[C@@H](O)[C@@H]2O)c(=O)n1 returned NR2F2 inh 10.3, GalR3 antagonist -3.2, NCOA3 inh 29.6, LRH-1 inv ag 8.2, SRC1 inh 13.2 and NCOA2 inhibitor 21.5.
For O=S(=O)(Nc1cc(Sc2ncn[nH]2)c(O)c2ccccc12)c1ccccc1 the results were NR2F2 inh 71.6*, GalR3 antagonist -8.9, NCOA3 inh 83.6*, LRH-1 inv ag 88.8*, SRC1 inh 89.5*, NCOA2 inhibitor 69.5*, VP16 Luc counter 1.7 and NR2F2 inh conf 11.8.
CCn1nc(C)cc1C(=O)NC1CCCc2c1cnn2-c1ccc(C)c(C)c1 (stereo unspecified) was read as NR2F2 inh 54.3*, GalR3 antagonist -7.0, NCOA3 inh 9.3, LRH-1 inv ag 29.5, SRC1 inh 5.5, NCOA2 inhibitor 4.0, VP16 Luc counter -5.2 and NR2F2 inh conf 39.6*.
C#Cc1ccc(CN2CCC(C(=O)Nc3ccc(Oc4ccccc4)nc3)CC2)cc1 was read as NR2F2 inh 48.6*, GalR3 antagonist -7.1, NCOA3 inh 23.1, LRH-1 inv ag 13.2, SRC1 inh 6.9, NCOA2 inhibitor 16.8, VP16 Luc counter 3.6 and NR2F2 inh conf 28.0.
`CC1CCc2nc(NC(=O)C3CC3)sc2C1` (stereo unspecified) gave NR2F2 inh -25.4, GalR3 antagonist 0.0, NCOA3 inh -64.0, LRH-1 inv ag -95.2, SRC1 inh -131.7 and NCOA2 inhibitor -77.4.
Screening Cc1ccc(S(=O)(=O)N2CCc3ccccc3CC2)cc1 returned NR2F2 inh 66.4*, GalR3 antagonist -2.4, NCOA3 inh 28.9, LRH-1 inv ag 48.6, SRC1 inh 22.7, NCOA2 inhibitor 10.7, VP16 Luc counter 4.7 and NR2F2 inh conf 50.3*.
For CCc1nc2ccc(C(=O)Nc3ccc(NC(C)=O)cc3)cn2c1N(C)C(=O)Cc1ccccc1 the results were NR2F2 inh 53.2*, GalR3 antagonist -0.6, NCOA3 inh -2.0, LRH-1 inv ag -14.0, SRC1 inh 6.6, NCOA2 inhibitor 12.8, VP16 Luc counter -8.4 and NR2F2 inh conf 2.9.
Cc1cc(C)c(S(=O)(=O)NCc2ccncc2)c(C)c1 was read as NR2F2 inh 60.5*, GalR3 antagonist 94.4*, NCOA3 inh 9.2, LRH-1 inv ag 35.8, SRC1 inh 11.7, NCOA2 inhibitor 16.6, VP16 Luc counter 4.0 and NR2F2 inh conf 54.1*.
Screening CCCCCCCCCCCCCCCC[n+]1cccc(C(=O)N(CC)CC)c1 returned NR2F2 inh -17.8, GalR3 antagonist -5.6, NCOA3 inh -6.0, LRH-1 inv ag 9.0, SRC1 inh -3.5 and NCOA2 inhibitor 1.1.
COc1ccc(-n2cc(-c3ccccc3)[n+]3c2CCCCC3)cc1 was read as NR2F2 inh 34.8, GalR3 antagonist 0.1, NCOA3 inh 45.6, LRH-1 inv ag 38.0, SRC1 inh 26.5 and NCOA2 inhibitor 14.0.
For COc1ccc(OC)c2sc(N3CCc4ccccc4C3)nc12 the results were NR2F2 inh -17.9, GalR3 antagonist 3.3, NCOA3 inh 2.7, LRH-1 inv ag -15.4, SRC1 inh 3.6 and NCOA2 inhibitor -4.5.
For Cc1cc(NC2CCCCC2)nc(NCc2ccccc2)n1 the results were NR2F2 inh 52.4*, GalR3 antagonist -6.4, NCOA3 inh 32.9, LRH-1 inv ag 5.1, SRC1 inh 16.9, NCOA2 inhibitor -21.8, VP16 Luc counter -2.0 and NR2F2 inh conf 18.9.
Screening CCCN(CCC)c1cc(=O)nc2ccccn12 returned NR2F2 inh 1.9, GalR3 antagonist -7.0 and NCOA2 inhibitor -19.4.
For CCCS(=O)(=O)c1cnc(C2COc3ccccc3O2)nc1N (stereo unspecified) the results were NR2F2 inh 72.0*, GalR3 antagonist -11.9, NCOA3 inh 59.5, LRH-1 inv ag 59.4, SRC1 inh 54.3, NCOA2 inhibitor 69.5*, VP16 Luc counter 41.9* and NR2F2 inh conf 79.0*.
Screening O=S(Cc1ccc(Br)cc1)Cc1nnc(SCc2ccc(Br)cc2)n1-c1ccccc1 (stereo unspecified) returned NR2F2 inh 43.7*, GalR3 antagonist -7.6, NCOA3 inh 28.8, LRH-1 inv ag 38.2, SRC1 inh 10.7, NCOA2 inhibitor 6.9, VP16 Luc counter -3.7 and NR2F2 inh conf 27.7.
Cc1c(CCC(=O)N[C@@H](CC(C)C)C(=O)O)c(=O)oc2cc3oc4c(c3cc12)CCCC4 was read as NR2F2 inh 45.9*, GalR3 antagonist -11.8, NCOA3 inh 8.4, LRH-1 inv ag 6.2, SRC1 inh 6.0, NCOA2 inhibitor 44.6, VP16 Luc counter 21.3* and NR2F2 inh conf 25.6.
Screening COc1ccc(CCNC(=S)N2CCC(C(=O)c3ccc(F)cc3)CC2)cc1OC returned NR2F2 inh 43.2*, GalR3 antagonist -3.5, NCOA3 inh 26.7, LRH-1 inv ag 17.3, SRC1 inh -19.7, NCOA2 inhibitor 36.6, VP16 Luc counter 5.2 and NR2F2 inh conf 27.4.
For CCOC(=O)Cc1ccc(NC(=O)c2ccc(C(C)(C)C)cc2)cc1 the results were NR2F2 inh 57.6*, GalR3 antagonist -4.1, NCOA3 inh 8.9, LRH-1 inv ag 28.9, SRC1 inh 2.7, NCOA2 inhibitor 78.0*, VP16 Luc counter 45.8* and NR2F2 inh conf 53.3*.
Screening C=C1C(=O)OC2C1CCC(C)C1C=CC(=O)C12C (stereo unspecified) returned NR2F2 inh -26.6, GalR3 antagonist -1.8, NCOA3 inh -10.4, LRH-1 inv ag -21.1, SRC1 inh -28.9 and NCOA2 inhibitor -19.3.
